IL1B secr inh: inhibitors of inflammasome signaling (IL-1 beta secretion). 4.7% of 360,000 active. THP-1 LPS/ATP IL-1B secretion, AlphaLISA, 16 h; hits give low values. activity change, % at 57.5 µM. AID 743279; in the data active = activity change below about -50%; inconclusive = mostly about -30% to -49%; also: % is scaled to controls: 0 for no effect and ±100 for the full control effect
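Secreted IL-1B measured by AlphaLISA bead assay after 16 h compound exposure of THP-1 cells; compounds (final up to 57.5 uM) added 1 h before LPS (250 ng/mL) and ATP (1.25 mM) stimulation; lower signal means less secretion.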
TDP1 cell noCPT: qHTS for Inhibitors of human tyrosyl-DNA phosphodiesterase 1 (TDP1): qHTS in cells in absence of CPT. Potency, µM (doses to about 46.2 µM), for inactives: at the highest dose activity change, negative = growth inhibition, most hits filed as inhibitors. 15% of 420,000 active. DT40 Tdp1-/- hTDP1 cells, no CPT, ATP luminescence, 48 h; also: potency is read from the fitted curve at half-maximal effect; % is scaled to controls: 0 for no effect and ±100 for the full control effect; nearly all actives have a fitted effect of over 55% in size
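A cellular qHTS used chicken DT40 cells lacking endogenous Tdp1 but carrying stably transfected human TDP1. Compounds were applied without camptothecin, and cell growth kinetics were judged by ATP-dependent luminescence after ≥48 hr.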
HepG2 viability: kills HepG2 cells in TGF-b inhibitor counter-screen; HepG2 CAGA-GFP viability, ATP luminescence, 18 h; Potency, µM (top dose mostly 46.1 µM), inactives show at the top dose activity change, negative = cytotoxicity, usual class: cytotoxic; 0.76% of 410,000 active; AID 588856; also: potency is read from the fitted curve at half-maximal effect
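HepG2 CAGA-GFP cells (1000/well, DMEM with 1% FBS) received compound, then TGF-beta at 500 pg/mL final, and were incubated 18 hours at 37 degrees C. Viability was read by CellTiter-Glo luminescence. Media-only wells were set as complete cell-killing and DMSO as no toxicity.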
TGFb SMAD3 inh: inhibitors of TGF-b signaling; HepG2 CAGA-GFP TGF-b/SMAD3 reporter, GFP fluorescence, 18 h; TGF-beta stimulated, 500 pg/mL final; 1.2% of 410,000 active; Potency, µM (doses to about 46.1 µM), for the others: at the highest dose activity, negative = inhibition, usual class: inhibitors; also: potency is read from the fitted curve at half-maximal effect; % is scaled to controls: 0 for no effect and ±100 for the full control effect; nearly all actives have a fitted effect of over 65% in size
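Inhibition of TGF-beta-driven CAGA-GFP reporter expression in HEPG2 cells is measured by cellular GFP fluorescence after 18 h stimulation with 500 pg/mL recombinant TGF-beta in 1% FBS medium at 37 degrees C.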
TDP1 cell CPT: growth inhibition of DT40 Tdp1-/-;hTDP1 cells with camptothecin (screen for TDP1 inhibitors). Potency, µM (highest dose often 46.2 µM), inactives show top-dose activity change, negative = growth inhibition, hits mostly inhibitors. chicken DT40 Tdp1-/-;hTDP1 cells + 20 nM CPT, ATP luminescence, 48 h. 12% of 420,000 active; also: potency is read from the fitted curve at half-maximal effect; % is scaled to controls: 0 for no effect and ±100 for the full control effect; nearly all actives have a fitted effect of over 55% in size
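Chicken DT40 Tdp1-/- cells complemented with human TDP1, 400 cells/well, exposed to compounds plus 20 nM camptothecin for at least 48 h at 37 C; viability read as ATP content by CellTiter-Glo luminescence.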
TDP1 inh: TDP1 (human) enzyme inhibition. Q9NUW8. recombinant TDP1, AlphaScreen DNA substrate cleavage. Potency, µM (titrated, usually from 130 µM), for the others: at the top dose activity change, negative = inhibition, usual class: inhibitors. 0.28% of 350,000 active. AID 485290; also: potency is read from the fitted curve at half-maximal effect; % is scaled to controls: 0 for no effect and ±100 for the full control effect; nearly all actives have a fitted effect of over 40% in size
Target sequence (Q9NUW8 whole entry, looked up): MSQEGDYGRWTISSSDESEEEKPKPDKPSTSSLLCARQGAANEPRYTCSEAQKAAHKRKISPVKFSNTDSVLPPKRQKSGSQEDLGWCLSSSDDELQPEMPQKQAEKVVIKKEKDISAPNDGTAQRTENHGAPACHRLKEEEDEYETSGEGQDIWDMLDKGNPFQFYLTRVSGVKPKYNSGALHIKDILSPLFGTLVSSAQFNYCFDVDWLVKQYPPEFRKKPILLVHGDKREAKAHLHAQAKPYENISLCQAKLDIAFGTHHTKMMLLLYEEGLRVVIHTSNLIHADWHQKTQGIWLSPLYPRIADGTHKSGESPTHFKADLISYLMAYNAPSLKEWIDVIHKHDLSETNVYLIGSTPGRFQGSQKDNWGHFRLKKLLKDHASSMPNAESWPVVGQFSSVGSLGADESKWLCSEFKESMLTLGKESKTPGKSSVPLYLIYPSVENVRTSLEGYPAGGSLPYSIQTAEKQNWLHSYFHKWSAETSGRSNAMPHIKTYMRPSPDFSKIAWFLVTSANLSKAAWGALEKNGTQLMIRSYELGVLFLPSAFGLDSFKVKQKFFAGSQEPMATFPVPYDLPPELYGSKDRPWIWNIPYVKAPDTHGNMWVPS
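Here, a 5' biotin and 3' phosphotyrosine-FITC DNA oligonucleotide reports Tdp1 activity: intact substrate bridges AlphaScreen beads, while cleavage leaves a 3' phosphate and drops signal. All incubations at room temperature.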
Starred values were filed as active, the others as inactive; ? = inconclusive; . = no result given; [ ] = dose if it differs, or a comment. This is a sample that favours compounds with a hit; in the whole collection about 18% have one here. Unless noted, calls follow the shape of the dose curve; as a rule, active = well fitted curve in the direction sought with a large enough effect; inconclusive = small, poorly fitted or top-dose-only effect, or another doubt; inactive = no such curve, though single readings can be large; an effect the other way counts as inactive or inconclusive.

SMILES | IL1B secr inh | TDP1 cell noCPT | HepG2 viability | TGFb SMAD3 inh | TDP1 cell CPT | TDP1 inh
COc1ccc(N(Cc2cc3cc(OC)ccc3[nH]c2=O)S(=O)(=O)c2ccc(NC(C)=O)cc2)cc1 | 6 | 8.2µM* | 7% | 47% | 16µM* | 4%
COc1ccc(CCC(=O)Nc2cc(Cl)ccc2N2CCN(C)CC2)cc1 | ? | ? | -1% | 20% | ? | 3%
O=C(CN1CCOc2ccccc21)N1CCN(c2cccc(Cl)c2)CC1 | ? | 29µM* | 1% | 11% | ? | .
COc1cccc(C(=O)O[C@H]2[C@H](C)NS(=O)(=O)[C@H]3C[C@@H]4C=C[C@]23O4)c1 | 13 | 3% | -8% | -8% | -3% | 3%
CN1CCSc2ccc(C(=O)Nc3cccc(F)c3)cc21 | -53* | ? | -6% | 10% | ? | .
CSc1nnc2c(=O)[nH]c(=O)n(C)c2n1 | 1 | -2% | 0% | 8% | 12% | .
COc1ccc(C2CC(=O)c3c(C)nc(N4CCN(Cc5ccccc5)CC4)nc3C2)cc1OC (configuration not stated) | -2 | 13µM* | 0% | ? | 12µM* | 7%
C=C(C(=O)c1ccccc1)C(C(=C)C(=O)c1ccccc1)c1ccc(OC)cc1 | -61* | 5.2µM* | -13% | ? | 10µM* | -3%
COc1ccc(C2Nc3ccccc3C(=O)N2CCc2ccc(Cl)cc2Cl)cc1COc1ccc(NC(C)=O)cc1 (configuration not stated) | . | . | . | . | . | 1%
Cc1ccc(C(=O)OC(C)C(=O)NC2CCCCC2C)cc1S(=O)(=O)N1CCCCC1 (configuration not stated) | 23 | ? | 12% | -1% | 18µM* | 0%[56.1 µM]
Clc1ccc(CSc2nncn2-c2ccc3c(c2)OCCO3)cc1 | . | 5.8µM* | 0% | ? | 2.6µM* | -4%
COC(=O)[C@@H]1CCCN1Cc1ccc2c(c1)CN(Cc1coc3ccccc3c1=O)CCO2 | . | -2% | . | . | 13%[9.04 µM] | .
COc1cc(/C=C/C(=O)c2ccc(F)cc2)cc(OC)c1OC | -74* | 16µM* | -54% | 0% | ? | 8%
NS(=O)(=O)c1ccc(NCc2c(F)cccc2Cl)cc1 | -2 | ? | 8% | -1% | -21% | -6%
O=C(c1ccccc1)c1ccc(OCC(O)CN2CCN(Cc3ccccc3)CC2)cc1 (configuration not stated) | ? | 23µM* | -34% | -4% | 21µM* | 4%
COc1ccc(C(=O)N(Cc2cccs2)Cc2cccs2)c(O)c1 | . | . | . | . | . | -8%
COCCN(CCOC)CC(O)COC(c1ccccc1)c1ccccc1 (configuration not stated) | -3 | 15µM* | 8% | 6% | 0% | 0%
CC(CCc1ccccc1)NC(=O)C1CCC1 (configuration not stated) | 6 | -13% | 9% | 4% | -3% | .
COc1ccc(C(=O)C(CCCCC(CN(C)C)C(=O)c2ccc(OC)cc2)CN(C)C)cc1 (configuration not stated) | -10 | 5.8µM* | -29% | -2% | 21µM* | 2%
CC(C)(C)OC(=O)Cc1nnc(-c2nc3ccccc3[nH]2)s1 | . | . | . | . | . | -3%
CC(Oc1ccc2c(c1)oc(=O)c1ccccc12)C(=O)NCCN1CCOCC1 (configuration not stated) | -13 | 8% | -15% | -4% | -23% | -2%
N#CCCN(CC#Cc1ccccc1)OCc1ccccc1 | . | . | . | . | . | -2%[21 µM]
COc1cc(/C=N/n2c(C3CCCCC3)n[nH]c2=S)ccc1O | 1 | -24% | -5% | 10% | -6% | .
Cc1cc(C)c(NC(=O)C2CCN(c3nc4ccccc4[nH]3)CC2)c(C)c1 | . | -21% | -18% | -26% | ? | 3%
CCc1ccc(-n2nc(C)c3c(C)cc(=O)n(CC(=O)Nc4ccc(OC)c(OC)c4)c32)cc1 | . | -19% | -9% | -1% | -16% | 6%
SMILES | IL1B secr inh | TDP1 cell noCPT | HepG2 viability | TGFb SMAD3 inh | TDP1 cell CPT | TDP1 inh
O=C(CN1CCOCC1)N/N=C/c1cccc2ccccc12 | 7 | -17% | 13% | 1% | 0% | .
CC(=O)Nc1ccc2c(c1)[nH]c(=O)c1ccccc12 | -14 | ? | -10% | -10% | 0.82µM* | .
Cc1cc(C)cc(Nc2cc(C(=O)NCCCN(C)C3CCCCC3)c3ccccc3n2)c1 | . | 3.3µM* | -39% | -42% | 4.6µM* | -5%
Cc1ccc(NC(=O)CCC(=O)N2Cc3ccccc3Oc3ncccc32)cc1Cl | . | ? | -5% | -3% | 23µM* | -1%
COc1ccc(N=Cc2cc(Cc3ccccc3Cl)cc([N+](=O)[O-])c2O)cc1OC | -4 | 26µM* | -9% | ? | ? | 8%
CCOC(=O)c1[nH]c2c(c1-c1ccccc1)C(=O)CC(c1ccc(OCC)cc1)C2 (configuration not stated) | -14 | -1% | -7% | 3% | -25% | 4%
CCn1c(=O)c([N+](=O)[O-])c(Cl)c2ccccc21 | -96* | 2.6µM* | -57% | ? | 2.9µM* | 3%
Cc1oc2ccc(O)c(CN3CCN(C)CC3)c2c1C(=O)Nc1cccc(Cl)c1C | . | 18µM* | -4% | -11% | 8.2µM* | 7%
Cc1ccc(C(=O)NC2CCCc3ccccc32)cc1[N+](=O)[O-] (configuration not stated) | -18 | 15µM* | 5% | -11% | ? | 5%
CCOc1ccc(NC(=O)Cn2c(=O)n(CCCCCC(=O)NCc3ccccc3)c(=O)c3sccc32)cc1 | . | 16µM* | 8% | -2% | ? | -1%
C/C(=N\N)c1c(-c2ccccc2)c2cc(C)ccc2[nH]c1=O | -17 | 10% | -4% | ? | -13% | 5%

High-throughput results (PubChem)
